# Laboratory results published in PubChem BioAssay (NCATS).
# Inconclusive results are not listed. Entries that show only a call come without a potency. Values without a mark were called inactive. Calls of active or inactive are those of the source. Unless noted, the call rests on the fitted dose curve; in most records, active means well fitted curve in the direction sought with a large enough effect; inconclusive means small, poorly fitted or top-dose-only effect, or another doubt; inactive means no such curve, though single readings can be large; an effect the other way counts as inactive or inconclusive. Numbered stars: 1 amine (or outer) side, 2 acyl side, 3 side chain; on linkers, the order of the positions; unused ones are H or OH. Bridge positions count the residues as written; N and C are the ends. Square brackets hold non-standard residues; d marks the D form. Peptide text beside a SMILES is read from it. * marks the point of attachment. ξ: configuration not given here. ξhTyr(3S-OH,4S-OH,3'-OSO3H) = NC(C(=O)O)[C@H](O)[C@@H](O)c1ccc(O)c(OS(=O)(=O)O)c1; Orn(4R-OH,5R-OH) = O=C([C@H](C[C@@H](O)[C@@H](O)N[*:3])N[*:1])[*:2]; X6 = CCCCCOc1ccc(-c2cc(-c3ccc(C(=O)*)cc3)no2)cc1; X7 = C[C@H]1CN([*:1])C(C(=O)[*:2])[C@H]1O; ξGln(3R-OH) = NC(=O)C[C@@H](O)C(N)C(=O)O; ξPro(4R-OH) = O=C(O)C1C[C@@H](O)CN1; ξThr(3R) = C[C@@H](O)C(N)C(=O)O
# How the values were obtained:
# [1] = molecular target: Aldehyde dehydrogenase, mitochondrial (Homo sapiens) (UniProt P05091); experiment: qHTS for Inhibitors of the Aldehyde Dehydrogenase Family (ALDH2) Primary screen (AID 2061308); further: nearly all actives have a fitted effect of over 55% in size; further: potency means the concentration at half of the fitted maximal effect
# [2] = molecular target: Retinaldehyde dehydrogenase 3 (Homo sapiens) (UniProt P47895); experiment: qHTS for Inhibitors of the Aldehyde Dehydrogenase Family (ALDH1A3) Confirmatory screens (AID 2061311); further: potency means the concentration at half of the fitted maximal effect; nearly all actives have a fitted effect of over 60% in size
# [3] = molecular target: Aldehyde dehydrogenase 1A1 (Homo sapiens) (UniProt P00352); experiment: qHTS for Inhibitors of the Aldehyde Dehydrogenase Family (ALDH1A1) Confirmatory screens (AID 2061316); further: nearly all actives have a fitted effect of over 65% in size; further: potency means the concentration at half of the fitted maximal effect
# [4] = molecular target: Aldehyde dehydrogenase, mitochondrial (Homo sapiens) (UniProt P05091); experiment: qHTS for Inhibitors of the Aldehyde Dehydrogenase Family (ALDH2) Confirmatory screens (AID 2061303; active means well fitted inhibition curve with a large enough effect; title and protocol of this record describe different tests; further: nearly all actives have a fitted effect of over 45% in size; further: potency means the concentration at half of the fitted maximal effect)
# [5] = molecular target: Retinaldehyde dehydrogenase 3 (Homo sapiens) (UniProt P47895); experiment: qHTS for Inhibitors of the Aldehyde Dehydrogenase Family (ALDH1A3) Primary screen (AID 2061315); further: potency means the concentration at half of the fitted maximal effect
# [6] = molecular target: Retinaldehyde dehydrogenase 3 (Homo sapiens) (UniProt P47895); experiment: qHTS for Inhibitors of the Aldehyde Dehydrogenase Family (ALDH1A3) Validation screen (AID 2061312); further: nearly all actives have a fitted effect of over 45% in size
# [7] = qHTS for Inhibitors of the Aldehyde Dehydrogenase Family (ALDH1A2, ALDH1A3, ALDH2, ALDH3A1) (AID 2061307); further: nearly all actives have a fitted effect of over 50% in size
# [8] = molecular target: Retinal dehydrogenase 2 (Homo sapiens) (UniProt O94788); experiment: qHTS for Inhibitors of the Aldehyde Dehydrogenase Family (ALDH1A2) Confirmation screens (AID 2061314); further: nearly all actives have a fitted effect of over 65% in size; further: potency means the concentration at half of the fitted maximal effect
# [9] = BET inhibitor-based combinations targeting novel dependencies in MECOM-rearranged (r) AML: SET-2 cell line (AID 2202231); details: SET-2 AML cells viability, CellTiter-Glo luminescence, 48 h; viability: active compounds read low, concentration not given here; further: nearly all actives have a fitted effect of over 35% in size; further: potency means the concentration at half of the fitted maximal effect
# Method in brief: (§1)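 Viability of cells (500 per well) is scored by luminescent CellTiter-Glo at 48 hr post-dosing. Eleven-point titrations are normalized to DMSO and empty controls and reduced to AUC values.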
# [10] = BET inhibitor-based combinations targeting novel dependencies in MECOM-rearranged (r) AML: OCI-AML3 cell line (AID 2202232); details: Potency: OCI-AML3 viability; further: potency means the concentration at half of the fitted maximal effect; nearly all actives have a fitted effect of over 35% in size
# Method in brief: as §1
# [11] = BET inhibitor-based combinations targeting novel dependencies in MECOM-rearranged (r) AML: MV-4-11 cell line (AID 2202233); further: potency means the concentration at half of the fitted maximal effect; nearly all actives have a fitted effect of over 45% in size
# Method in brief: (§2)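 Using pin-tool transfer, drugs were added in 11 doses to cells (500/well), incubated 48 hr, and assessed with CellTiter-Glo. Z-AUC is a mean-centring transformation applied separately to each screened line.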
# [12] = BET inhibitor-based combinations targeting novel dependencies in MECOM-rearranged (r) AML: HNT-34 cell line (AID 2202234); further: nearly all actives have a fitted effect of over 35% in size; further: potency means the concentration at half of the fitted maximal effect
# Method in brief: as §2
# [13] = BET inhibitor-based combinations targeting novel dependencies in MECOM-rearranged (r) AML: UCSD-AML1 cell line (AID 2202235); further: nearly all actives have a fitted effect of over 40% in size; further: potency means the concentration at half of the fitted maximal effect
# Method in brief: as §2
# [14] = BET inhibitor-based combinations targeting novel dependencies in MECOM-rearranged (r) AML: AML-191 cell line (AID 2202236; further: nearly all actives have a fitted effect of over 35% in size; further: potency means the concentration at half of the fitted maximal effect)
# Method in brief: as §1
# [15] = BET inhibitor-based combinations targeting novel dependencies in MECOM-rearranged (r) AML: AML-194 cell line (AID 2202237; further: nearly all actives have a fitted effect of over 40% in size; further: potency means the concentration at half of the fitted maximal effect)
# Method in brief: as §1
compound,measurement,setting,value
Cc1nnc(-c2ccc3occ(-c4ccc(S(C)=O)cc4)c3c2)o1 (stereo not given),Potency,[1],inactive
same,Potency,[2],0.631 µM (active)
same,Potency,[3],inactive
c1cc(NCCc2c[nH]c3ccccc23)cc(Nc2ccncc2)c1,Potency,[4],25.1 µM (active)
same,Potency,[1],10 µM (active)
same,Potency,[5],inactive
same,Potency,[3],11.3 µM (active)
Cc1nc(C)c(-c2ccc(C3CCC(CC(=O)O)CC3)cc2)nc1C(N)=O (stereo not given),Potency,[1],inactive
same,Potency,[6],inactive
same,Potency,[5],inactive
O=C(NCc1ccc(OC(F)(F)F)cc1)C1c2ccccc2C(=O)N1C1CCOCC1 (stereo not given),Potency,[1],inactive
same,Potency,[6],inactive
same,Potency,[5],inactive
Cc1ccc2nc3sc(C(=O)NC4CCCC4)cc3cc2c1,Potency,[4],inactive
same,Potency,[1],inactive
same,Potency,[5],inactive
O=C(O)c1cc(-c2c(-c3ccccc3)nn3ccccc23)n[nH]c1=O,Potency,[7],inactive
same,Potency,[1],inactive
same,Potency,[5],inactive
Cc1ccnc(NC(=S)N2CCN(c3cccc(Cl)c3Cl)CC2)c1,Potency,[4],11.3 µM (active)
same,Potency,[1],6.31 µM (active)
same,Potency,[8],14.2 µM (active)
same,Potency,[3],3.18 µM (active)
COc1ccc(S(=O)(=O)Nc2cccnc2Nc2ccc(O)cc2)cc1,Potency,[1],inactive
same,Potency,[2],10.1 µM (active)
same,Potency,[5],7.94 µM (active)
same,Potency,[3],6.34 µM (active)
same,Potency,[9],1.32 µM (active)
same,Potency,[10],0.662 µM (active)
same,Potency,[11],0.742 µM (active)
same,Potency,[12],0.59 µM (active)
same,Potency,[13],0.468 µM (active)
same,Potency,[14],0.468 µM (active)
same,Potency,[15],0.662 µM (active)
Cc1c(C(=O)OCC2CCCO2)[nH]c2c1C(=O)CCC2 (stereo not given),Potency,[4],inactive
same,Potency,[1],inactive
same,Potency,[8],28.3 µM (active)
same,Potency,[5],inactive
same,Potency,[3],3.18 µM (active)
C/C=C1/CC2C(=O)Nc3cc(O)c(OC)cc3C(=O)N2C1 (stereo not given),Potency,[1],inactive
COC(=O)C1=CO[C@@H](O[C@@H]2O[C@H](CO[C@@H]3O[C@H](COC(=O)/C=C/c4ccc(O)cc4)[C@@H](O)[C@H](O)[C@H]3O)[C@@H](O)[C@H](O)[C@H]2O)[C@@H]2C(CO)=CC[C@H]12,Potency,[1],inactive
CN(C)CCCCCCNC(=O)c1cccc(-c2cc(O)c3ncccc3c2)c1,Potency,[1],inactive
same,Potency,[2],8.96 µM (active)
same,Potency,[8],inactive
O=C(/C=C/c1ccc(O)cc1)O[C@H]1[C@@H]2C=CO[C@@H](O[C@@H]3O[C@H](CO)[C@@H](O)[C@H](O)[C@H]3O)[C@@H]2[C@@]2(CO)O[C@@H]12,Potency,[1],inactive
CC(OC1OCCN(Cc2n[nH]c(=O)[nH]2)C1c1ccc(F)cc1)c1cc(C(F)(F)F)cc(C(F)(F)F)c1 (stereo not given),Potency,[1],inactive
same,Potency,[6],inactive
same,Potency,[5],inactive
Cc1nc2cc(-c3cc(F)cc(C#N)c3)ccc2s1,Potency,[1],inactive
same,Potency,[6],inactive
same,Potency,[5],inactive
COc1ccnc(NC(=S)N2CCN(c3ccc(Cl)c(Cl)c3)CC2)c1,Potency,[4],4.47 µM (active)
same,Potency,[1],15.8 µM (active)
same,Potency,[8],3.57 µM (active)
same,Potency,[3],4 µM (active)
COc1ccc(C(=O)N(Cc2ccco2)Cc2cccs2)c(O)c1,Potency,[4],inactive
same,Potency,[1],inactive
same,Potency,[8],22.5 µM (active)
same,Potency,[5],inactive
same,Potency,[3],12.7 µM (active)
Cc1nc(NCc2ccc(-c3cccnc3)cc2)c2ccccc2n1,Potency,[4],inactive
same,Potency,[1],inactive
same,Potency,[8],inactive
same,Potency,[5],inactive
same,Potency,[3],inactive
Cc1nnc(C(=O)NC(C)(C)c2nc(C(=O)NCc3ccc(F)cc3)c(O)c(=O)n2C)o1,Potency,[7],1.59 µM (active)
same,Potency,[1],inactive
same,Potency,[6],inactive
same,Potency,[5],inactive
same,Potency,[3],inactive
same,viability,[9],118%
same,Potency,[12],inactive
same,Potency,[13],inactive
same,Potency,[14],inactive
same,Potency,[15],inactive
O=C(/C=C/N1C[C@@H]2C[C@@H]1CN2c1ccccn1)c1ccccc1O,Potency,[1],inactive
Clc1nc(CN2CCOCC2)nc2sc3c(c12)CCCC3,Potency,[4],4 µM (active)
same,Potency,[1],inactive
same,Potency,[5],inactive
"CCCCCOc1ccc(-c2cc(-c3ccc(C(=O)N[C@H]4C[C@@H](O)[C@@H](O)NC(=O)C5[C@@H](O)[C@@H](C)CN5C(=O)C([C@H](O)CC(N)=O)NC(=O)C([C@H](O)[C@@H](O)c5ccc(O)c(OS(=O)(=O)O)c5)NC(=O)C5C[C@@H](O)CN5C(=O)C([C@@H](C)O)NC4=O)cc3)no2)cc1 (stereo partly drawn) (X6-[Orn(4R-OH,5R-OH)][ξThr(3R)][ξPro(4R-OH)][ξhTyr(3S-OH,4S-OH,3'-OSO3H)][ξGln(3R-OH)][X7]; lactam 1-C)",Potency,[1],inactive
same,Potency,[6],inactive
same,Potency,[5],inactive
Cc1ccc(CNc2ccc(N3CCN(C(=O)OC(C)(C)C)CC3)cc2)cc1,Potency,[4],inactive
same,Potency,[1],inactive
same,Potency,[5],inactive
O=C1c2ccccc2NC(c2ccc(-c3ccc(-c4ccccc4)cc3)o2)N1O (stereo not given),Potency,[4],3.57 µM (active)
same,Potency,[1],1.58 µM (active)
same,Potency,[8],5.65 µM (active)
same,Potency,[5],inactive
same,Potency,[3],4 µM (active)
O=C(O)c1cc(N(Cc2ccc(C3CCCCC3)cc2)C(=O)c2ccc(Oc3ccccc3)cc2)ccc1O,Potency,[1],inactive
same,Potency,[6],inactive
same,Potency,[5],inactive
COc1cc2c(cc1O)C1(OC)Cc3ccc4c(c3C1N(C)CC2)OCO4 (stereo not given),Potency,[1],inactive
COc1ccc(C2Nc3ccccc3C(=O)N2Cc2ccccc2)cc1COc1ccc(F)cc1 (stereo not given),Potency,[4],inactive
same,Potency,[1],inactive
same,Potency,[8],15.9 µM (active)
same,Potency,[5],inactive
same,Potency,[3],inactive
CC1(O)CCC2C(C(=O)O)=COC(OC3OC(CO)C(O)C(O)C3OC(=O)/C=C/c3ccc(O)cc3)C21 (stereo not given),Potency,[1],inactive
Cc1ccc2nc3sc(C(=O)NC4CCCCC4)cc3cc2c1,Potency,[4],inactive
same,Potency,[1],inactive
same,Potency,[5],inactive
CC(C)[N+]1(C)C2CCC1CC(OC(=O)C(CO)c1ccccc1)C2 (stereo not given),Potency,[1],inactive
same,Potency,[6],inactive
same,Potency,[5],inactive
COc1ccc(-c2c(-c3cc(C(=O)O)ccn3)ncn2C)cc1,Potency,[4],inactive
same,Potency,[8],28.3 µM (active)
same,Potency,[5],inactive
same,Potency,[3],inactive
